LmPK inhibitor – inhibitors of Leishmania mexicana pyruvate kinase | purified LmPK, Kinase-Glo ATP luminescence, 1 h | 290,000 compounds, 0.37% hits | Q27686 | AID 1721 | Potency, µM (series often up to 57.5 µM), for the others: at the highest dose activity change, negative = inhibition, actives largely listed as inhibitors; note: potency is the fitted concentration of half-maximal effect
Target sequence (Q27686 whole entry, looked up): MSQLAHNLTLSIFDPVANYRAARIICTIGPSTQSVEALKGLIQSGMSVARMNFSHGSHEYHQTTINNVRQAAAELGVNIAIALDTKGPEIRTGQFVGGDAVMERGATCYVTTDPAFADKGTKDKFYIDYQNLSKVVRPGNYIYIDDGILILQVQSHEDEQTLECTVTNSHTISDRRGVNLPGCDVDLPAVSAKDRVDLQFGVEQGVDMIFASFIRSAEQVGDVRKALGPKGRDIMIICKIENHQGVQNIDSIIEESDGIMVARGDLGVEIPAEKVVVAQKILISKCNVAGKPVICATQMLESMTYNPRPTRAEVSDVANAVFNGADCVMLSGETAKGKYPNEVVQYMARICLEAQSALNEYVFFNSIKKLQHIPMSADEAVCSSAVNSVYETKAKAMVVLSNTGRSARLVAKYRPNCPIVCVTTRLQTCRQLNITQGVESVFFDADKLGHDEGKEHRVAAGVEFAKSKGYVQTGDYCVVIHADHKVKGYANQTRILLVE
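Kinase-Glo luminescence read after 1 h RT reaction of 0.1 nM LmPK with 0.5 mM PEP and 0.1 mM ADP. Activity scaled between uninhibited and enzyme-free controls.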
HCMV inh – inhibitors of human cytomegalovirus. activity change, negative = inhibition, % at 57.5 µM. AID 1259415. 410,000 compounds, 4.5% hits. HFF cells, HCMV-luciferase reporter, 72 h; active compounds read low; in the data active = activity change below about -60%; inconclusive = no clear call, values can overlap the other calls; inactive = above about -39%
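HFF cells seeded 16 h at 37C, treated with compounds, infected with luciferase-reporter HCMV at MOI 1 PFU/cell; luciferase read at 72 h post infection, normalized to buffer-only and Salinomycin controls.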
VACV Venus inh – inhibitors of vaccinia virus (Venus reporter); Potency, µM (titrated, usually from 36.5 µM), for the others: at the top dose activity change, negative = inhibition, most hits filed as inhibitors; Vaccinia virus Venus reporter expression, fluorescence; AID 720580; 330,000 compounds, 0.46% hits; calls by dose curve; tested in A549 cells; note: potency is the fitted concentration of half-maximal effect; nearly all actives have a fitted effect of over 30% in size
Vaccinia mCherry – inhibitors of vaccinia virus infection (mCherry reporter signal). Vaccinia virus mCherry reporter infection, fluorescence. Potency, µM (highest dose often 36.5 µM), without a hit: at the top dose activity change, negative = inhibition, hits mostly inhibitors. 310,000 compounds, 0.63% hits. AID 720579; calls by dose curve; tested in A549 cells; note: potency is the fitted concentration of half-maximal effect; nearly all actives have a fitted effect of over 35% in size
Tb PYK inh – T. brucei pyruvate kinase inhibition; 410,000 compounds, 0.12% hits; Potency, µM (titrated, usually from 76.8 µM), without a hit: top-dose activity, negative = inhibition, actives largely listed as inhibitors; Q57TT1; TbPYK enzyme, Kinase-Glo Plus ATP luminescence, 45 min; note: potency is the fitted concentration of half-maximal effect; nearly all actives have a fitted effect of over 50% in size
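TbPYK + substrate in 50 mM TEA pH 7.2, 100 mM KCl, 10 mM MgCl2, 0.05% BSA, 0.01% Tween-20; cpd pinned; ADP 130 uM final; 45 min RT; Kinase-Glo Plus 10 min; luminescence endpoint.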
* hit, by the source's call. Compounds with a hit are over-represented: about 5% of the library has one in this group of screens. Unless noted, calls come from the whole dose curve; as a rule, active = well fitted curve in the direction sought with a large enough effect; inconclusive = small, poorly fitted or top-dose-only effect, or another doubt; inactive = no such curve, though single readings can be large; an effect the other way counts as inactive or inconclusive. % is set by controls: 0 for no effect and ±100 for the full control effect.

`CN(Cc1ccc(Cl)cc1Cl)C(=O)c1cc(=O)c2ccccc2o1` gave LmPK inhibitor 1.6%, HCMV inh -63.0*, VACV Venus inh -7.4%, Vaccinia mCherry inactive and Tb PYK inh -7.2%.
`CCOC(=O)Cc1csc(NC(=O)CN2C(=O)c3ccccc3C2=O)n1` gave LmPK inhibitor -3.7%, HCMV inh -27.7, VACV Venus inh -0.3%, Vaccinia mCherry -7.4% and Tb PYK inh -0.2%.
For Oc1c(I)cc(Cl)c2cccnc12 the results were LmPK inhibitor 6.3%, HCMV inh 30.8, VACV Venus inh -17.0%, Vaccinia mCherry -28.7% and Tb PYK inh -7.4%.
For O=C(CNC(=O)c1cccc(S(=O)(=O)N2CCc3ccccc32)c1)Nc1ccccc1Br the results were HCMV inh -82.6*, VACV Venus inh 7.4%, Vaccinia mCherry inconclusive and Tb PYK inh 0.1%.
C(=N\Nc1nncc2ccccc12)/c1ccccn1 was read as LmPK inhibitor inconclusive, HCMV inh -97.7*, VACV Venus inh inconclusive, Vaccinia mCherry 10µM* and Tb PYK inh -14.8%.
`Cc1ccccc1-n1c(/C=C/c2c(C)n(C)c3ccccc23)nc2ccccc2c1=O` gave HCMV inh -19.0, VACV Venus inh -15.9%, Vaccinia mCherry inconclusive and Tb PYK inh -1.9%.
`CC1CCCCC1NC(=O)CSc1nnc(CNC(=O)c2ccccc2)n1C` (stereo unspecified) gave LmPK inhibitor -1.3%, HCMV inh -16.7 and Tb PYK inh 0.8%.
For C[C@@H]1CCCCO[C@H](CN(C)Cc2ccc(C(=O)O)cc2)[C@@H](C)CN([C@H](C)CO)C(=O)c2cc(NC(=O)CCC(F)(F)F)ccc2O1 the results were HCMV inh 5.8, VACV Venus inh -12.5%, Vaccinia mCherry -12.8% and Tb PYK inh -6.6%.
Screening CC1=CC(=Nc2c(C)n(C)n(-c3ccccc3)c2=O)C=C(C)C1=O returned LmPK inhibitor inconclusive, HCMV inh -74.6*, VACV Venus inh -7.9%, Vaccinia mCherry -27.0% and Tb PYK inh inconclusive.
`CCS(=O)(=O)c1ncc(Cl)c(C(=O)N2CCN(c3ccc(OC)cc3)CC2)n1` gave HCMV inh -98.6*, VACV Venus inh -24.0%, Vaccinia mCherry -22.8% and Tb PYK inh 0.5%.
Cc1ccccc1Cn1c(=O)n(Cc2ccc(Cl)cc2)c(=O)c2cccnc21 was read as HCMV inh -1.6, VACV Venus inh -12.7%, Vaccinia mCherry -3.5% and Tb PYK inh 1.1%.
`COc1ccc(C)c2sc(N(CCN(C)C)C(=O)/C=C/c3cccs3)nc12` gave LmPK inhibitor -5.0%, HCMV inh inconclusive and Tb PYK inh -3.8%.
For CN(C(=O)CSc1nnc(-c2ccco2)n1N)C1CCCCC1 the results were LmPK inhibitor 7.3%, HCMV inh 13.7, VACV Venus inh -8.5%, Vaccinia mCherry inactive and Tb PYK inh -2.1%.
`Cc1cc(C)cc(N(CC(=O)NCc2cccnc2)S(C)(=O)=O)c1` gave LmPK inhibitor -2.7%, HCMV inh 29.5, VACV Venus inh -12.2%, Vaccinia mCherry -13.4% and Tb PYK inh -13.0%.
For COc1cc(OC)cc(-c2nnc(NC(=O)CCS(=O)(=O)c3ccc(F)cc3)o2)c1 the results were HCMV inh -2.4, VACV Venus inh 7.94µM*, Vaccinia mCherry 5.62µM* and Tb PYK inh 0.7%.
`Cc1cnc(C=NNC(N)=S)c2cccc(N)c12` gave HCMV inh -19.6, VACV Venus inh -28.6%, Vaccinia mCherry inconclusive and Tb PYK inh -4.0%.
For Cc1cc(NC(=O)Nc2csc3c2CCCC3)ccc1Br the results were HCMV inh inconclusive, VACV Venus inh -28.3%, Vaccinia mCherry -25.9% and Tb PYK inh 4.7%.
COc1ccc(C(=O)N(Cc2ccco2)Cc2cccs2)c(O)c1 was read as LmPK inhibitor 9.8%, HCMV inh 2.9 and Tb PYK inh -0.6%.
For CSCCC(c1nnnn1C(C)(C)C)N1CCN(C/C=C/c2ccccc2)CC1 (stereo unspecified) the results were HCMV inh -34.3, VACV Venus inh -1.4%, Vaccinia mCherry inactive and Tb PYK inh 5.6%.
CCOc1ncccc1C(=O)Nc1cc(C(F)(F)F)ccc1N1CCOCC1 was read as HCMV inh -67.2* and Tb PYK inh 3.1%.
`Cc1cccc(OCC(=O)NNc2c3ccccc3nc3ccccc23)c1` gave LmPK inhibitor 3.3%, HCMV inh -96.8* and Tb PYK inh 3.0%.
Screening COC(=O)C(Nc1ccccc1Cl)(c1cc(C)c(O)c(C)c1)C(F)(F)F (stereo unspecified) returned LmPK inhibitor 8.5%, HCMV inh -77.6*, VACV Venus inh inconclusive and Tb PYK inh 2.9%.
Screening COC(=O)c1ccc(CSC2=NC[C@@H]3[C@@H]4C(=O)N(Cc5ccccc5)C(=O)[C@@H]4[C@](Cc4ccccc4)(C(=O)OC)N23)cc1 returned HCMV inh -7.0, VACV Venus inh -12.5%, Vaccinia mCherry inactive and Tb PYK inh -0.8%.
For CC(=O)NCCC1CCN(c2nc3nonc3nc2N(C)Cc2ccccc2)CC1 the results were LmPK inhibitor 9.5%, HCMV inh 0.0 and Tb PYK inh 7.6%.
`CC(C)CCn1nnnc1CN1CCN(c2ccc(F)cc2)CC1` gave LmPK inhibitor 7.9%, HCMV inh -102.3*, VACV Venus inh -1.0%, Vaccinia mCherry -13.9% and Tb PYK inh 1.1%.
Screening Cc1ccc2[nH]c3c(NCc4ccco4)ncnc3c2c1 returned LmPK inhibitor 1.2%, HCMV inh -93.6*, VACV Venus inh inconclusive, Vaccinia mCherry inconclusive and Tb PYK inh 0.5%.
For O=C1c2ccccc2C(=O)C1c1ccc2ccccc2n1 the results were LmPK inhibitor 14.1µM*, HCMV inh -30.4, VACV Venus inh -8.8%, Vaccinia mCherry 15.6% and Tb PYK inh 0.7%.
Cc1cc(N/N=C/c2ccccc2Cl)nc(NCc2ccccc2)n1 was read as LmPK inhibitor -7.0%, HCMV inh 38.2, VACV Venus inh inconclusive, Vaccinia mCherry 12.6µM* and Tb PYK inh 0.0%.
CC(C)(C)c1ccccc1NC(=S)NCc1ccccc1 was read as LmPK inhibitor -1.1%, HCMV inh -71.7*, VACV Venus inh -8.6%, Vaccinia mCherry inactive and Tb PYK inh 1.0%.
Screening O=C(CN1C(=O)NC2(CCCC2)C1=O)N1CCN(S(=O)(=O)c2ccccc2)CC1 returned LmPK inhibitor -1.9%, HCMV inh 21.1, VACV Venus inh -19.6%, Vaccinia mCherry -22.0% and Tb PYK inh -11.6%.
`Cc1cc(C)nc(N(C#N)Cc2ccc(Cl)cc2)n1` gave LmPK inhibitor 0.5%, HCMV inh -61.8*, VACV Venus inh -0.9%, Vaccinia mCherry -1.4% and Tb PYK inh 2.5%.
